An excerpt weighted towards active compounds, which were near 2.9% of everything screened.
Nrf2 ARE act: activators of Nrf2 (ARE) signaling | AREc32 ARE-luciferase reporter (MCF7-derived line), luminescence, 24 h | Potency, µM (titrated, usually from 46.1 µM), for inactives: top-dose activation, usual class: activators | 0.31% of 410,000 active | AID 624171; note: potency is the fitted concentration of half-maximal effect; % of control where 0% means no effect; nearly all actives have a fitted effect of over 65% in size
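ARE-driven firefly luciferase activity in AREc32 cells measured after a 24 hr compound exposure at 37 deg C, using Steady-Glo reagent and a 30 min room-temperature hold.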
A549 tox: counter-screen for Nrf2 inhibitors: cytotoxicity in A549 cells; A549 ARE-Fluc cells, CellTiter-Fluor viability, 18-24 h; Potency, µM (series often up to 46 µM), inactives show at the highest dose activity change, negative = cytotoxicity, most hits filed as inhibitors; 0.16% of 390,000 active; AID 504648; note: potency is the fitted concentration of half-maximal effect; % is set by controls: 0 for no effect and ±100 for the full control effect
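Cytotoxicity counterscreen: CellTiter-Fluor fluorescence was measured in A549 ARE_Fluc cells after 18-24 h of compound exposure in a concentration series. The subsequent BugLite luminescent read reports ARE-luciferase activity.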
S2 tox: cell viability loss in ATXN counter-screen; S2 cells (HEK-293 line with an ATXN2-luciferase reporter) viability, CellTiter-Fluor protease fluorescence, 24 h; Potency, µM (titrated, usually from 56.7 µM), usual class: cytotoxic; 0.49% of 400,000 active; AID 651635; note: potency is the fitted concentration of half-maximal effect; nearly all actives have a fitted effect of over 40% in size
Nrf2 inh: blocks Nrf2 signaling. A549 ARE-Fluc reporter, luciferase luminescence, 18-24 h. Potency, µM (doses to about 46 µM), without a hit: at the top dose activity change, negative = inhibition, usual class: inhibitors. 2.1% of 360,000 active. AID 504444; note: potency is the fitted concentration of half-maximal effect; % is set by controls: 0 for no effect and ±100 for the full control effect; nearly all actives have a fitted effect of over 60% in size
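Concentration-response testing used A549 ARE_Fluc cells at 5000 cells/well. Following an 18-24 h compound incubation, viability was read by fluorescence (Ex 405/Em 525) and luciferase output by luminescence.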
ATXN2 expr inh: ATXN2 expression inhibition | HEK-293 ATXN2-luciferase reporter, luminescence, 24 h | Potency, µM (series often up to 57 µM), without a hit: at the highest dose activity change, negative = inhibition, most hits filed as inhibitors | 0.72% of 360,000 active; note: potency is the fitted concentration of half-maximal effect; % is set by controls: 0 for no effect and ±100 for the full control effect; nearly all actives have a fitted effect of over 55% in size
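qHTS (up to 57 uM final) was run with 24 h compound exposure of reporter cells at 37 °C. Each well was multiplexed: SteadyGlo luminescence measured ATXN2-luciferase expression after a fluorogenic Gly-Phe-AFC viability readout (25 uM final).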
SKNSH spheroid: reduced viability of SK-N-SH 3D spheroids, orthogonal test; shares compounds with ATXN2 expr inh; SK-N-SH 3D spheroid viability, PI/Hoechst imaging, 72 h; Potency, µM (titrated, usually from 30.7 µM), most hits filed as inhibitors; 70% of 65 active; AID 1347135
SJGBM2 3D viab: SJ-GBM2 spheroid viability loss, orthogonal 3D screen; 80% of 65 active; Potency, µM (highest dose often 30.7 µM), hits mostly inhibitors; AID 1347136; shares compounds with ATXN2 expr inh; SJ-GBM2 3D spheroid viability, PI/Hoechst imaging, 72 h
Daoy 3D tox: reduced viability of Daoy 3D spheroids, orthogonal test. AID 1347137. Potency, µM (series often up to 30.7 µM), most hits filed as inhibitors. Daoy 3D spheroid viability, PI/Hoechst imaging, 72 h. shares compounds with ATXN2 expr inh. 50% of 65 active
TC32 3D caspase: activates caspase in TC32 3D spheroids; shares compounds with ATXN2 expr inh; 30% of 65 active; Potency, µM (titrated, usually from 30.7 µM), most hits filed as inhibitors; TC32 3D spheroids, caspase-3/7 fluorescence imaging, 24 h
TC32 3D tox: reduced viability of TC32 3D spheroids, orthogonal test. shares compounds with ATXN2 expr inh. TC32 3D spheroid viability, PI/Hoechst imaging, 72 h. Potency, µM (highest dose often 30.7 µM), most hits filed as inhibitors. 60% of 65 active. AID 1347139
MG63 3D tox: MG-63 (6-TG R) 3D spheroid viability loss | 50% of 65 active | AID 1347140 | MG-63 (6-TG R) 3D spheroid viability, PI/Hoechst imaging, 72 h | Potency, µM (series often up to 30.7 µM), hits mostly inhibitors | shares compounds with ATXN2 expr inh
RD 3D tox: RD 3D spheroid viability loss; 50% of 65 active; RD rhabdomyosarcoma 3D spheroid viability, PI/Hoechst imaging, 72 h; shares compounds with ATXN2 expr inh; Potency, µM (series often up to 30.7 µM), usual class: inhibitors; AID 1347141
An asterisk follows results filed as active; i = inactive; ? = inconclusive; nt = no result given; ! = repeats disagree; [ ] = dose if it differs, or a comment. Calls come from the whole dose curve; as a rule, active = well fitted curve in the direction sought with a large enough effect; inconclusive = small, poorly fitted or top-dose-only effect, or another doubt; inactive = no such curve, though single readings can be large; an effect the other way counts as inactive or inconclusive.

SMILES	Nrf2 ARE act	A549 tox	S2 tox	Nrf2 inh	ATXN2 expr inh	SKNSH spheroid	SJGBM2 3D viab	Daoy 3D tox	TC32 3D caspase	TC32 3D tox	MG63 3D tox	RD 3D tox
CC(=O)[C@]1(O)Cc2c(O)c3c(c(O)c2[C@@H](O[C@H]2C[C@H](N)[C@H](O)[C@H](C)O2)C1)C(=O)c1ccccc1C3=O	-3%	?	nt	?	13µM*!	0.091µM*	0.16µM*	1.8µM*	7.2µM*	0.2µM*	1.1µM*	1.6µM*
CCOc1ccc(S(=O)(=O)N2CCCC(C(=O)NCc3ccncc3)C2)cc1 (stereo not drawn)	0%	-9%	i	-25%	12%	nt	nt	nt	nt	nt	nt	nt
CC(C)Cc1ccc(C(C)C(=O)O)cc1 (stereo not drawn)	0%	-3%	i	6%	5%	?	11µM*	?	i	i	i	i
COc1ccc(CN2C(=O)C(CC(C)C)Nc3ncnc(N4CCCCC4)c32)cc1 (stereo not drawn)	1%	-3%	i	7%	-12%	nt	nt	nt	nt	nt	nt	nt
CCOc1ccc(NC(=O)CSc2ccc(-c3ccccn3)nn2)cc1	0%	1%	i	-7%	-25%	nt	nt	nt	nt	nt	nt	nt
O=[N+]([O-])c1cccnc1N/N=C/c1ccccc1O	22%[9.22 µM]	-7%	?	-1%	-23%	nt	nt	nt	nt	nt	nt	nt
CC(C)Cc1ccc(C(C)C(=O)Nc2ncccn2)cc1 (stereo not drawn)	3%	7%	nt	-15%	-15%	nt	nt	nt	nt	nt	nt	nt
COc1c(C)c2c(c(O)c1C/C=C(\C)CCC(=O)OCCN1CCOCC1)C(=O)OC2	nt	nt	?	nt	40%	?	0.23µM*	?	i	?	0.81µM*	?
CC(C)(C)C(=O)OCOP(=O)(COCCn1cnc2c(N)ncnc21)OCOC(=O)C(C)(C)C	nt	nt	i	nt	3.5µM*!	5.1µM*	4.1µM*	?	i	2.6µM*	?	?
COc1ccc(S(=O)(=O)Nc2cccnc2Nc2ccc(O)cc2)cc1	nt	nt	nt	nt	-15%	0.32µM*	0.23µM*	?	1µM*	0.57µM*	?	0.46µM*
C[C@@H]1C[C@H]2[C@@H]3CCC4=CC(=O)C=C[C@]4(C)[C@@]3(Cl)[C@@H](O)C[C@]2(C)[C@@]1(OC(=O)c1ccco1)C(=O)CCl	-1%	-22%	?	?	?	i	?	i	i	i	i	i
COc1ccc(-c2ccc3ncc4c(c3c2)n(-c2ccc(N3CCNCC3)c(C(F)(F)F)c2)c(=O)n4C)cn1	nt	nt	nt	nt	7.7µM*	0.25µM*	0.031µM*	0.0056µM*	0.5µM*	0.13µM*	0.0056µM*	0.16µM*

Screening data deposited in PubChem by National Center for Advancing Translational Sciences (NCATS).
